Mtb MenB inh – M. tuberculosis MenB inhibitors, primary screen, biochemical, absorbance. 1,4-dihydroxy-2-naphthoyl-CoA synthase (Mycobacterium tuberculosis (strain ATCC 25618 / …. MenB enzyme assay, absorbance read-out. inhibition, % (test concentration not listed). 100,000 tested, 0.43% active. AID 540299, 2011; in the data active = inhibition above about 21%, passing the limit was not always enough
Mtb MbtI inh – MbtI salicylate synthase inhibitors, primary screen, biochemical, fluorescence intensity | purified MbtI enzyme, fluorescence intensity read-out | inhibition, % (no concentration beside the values) | 100,000 tested, 0.89% active | AID 493033, 2011; in the data active = inhibition mostly above about 56%, no sharp cut-off; inactive = mostly below about 77%
AID504770 – growth inhibition of E. coli YBA685, primary screen, V. cholerae RctB inhibitors | E. coli YBA685 rctB-dependent plasmid, OD600 growth, 3 h; hits give low values | z-score (no concentration beside the values) | 130,000 tested, 0.27% active; in the data active = z-score below about -2, passing the limit was not always enough
PV pol inh – poliovirus RdRp elongation inhibitors, primary screen, biochemical, fluorescence polarization, total intensity | poliovirus polymerase elongation; hits give low values | % elongation, % (compound at 16.7 µg/mL) | 150,000 tested, 0.66% active; in the data active = % elongation below about 90%
Target sequence (P03300 1749-2209 limits assumed): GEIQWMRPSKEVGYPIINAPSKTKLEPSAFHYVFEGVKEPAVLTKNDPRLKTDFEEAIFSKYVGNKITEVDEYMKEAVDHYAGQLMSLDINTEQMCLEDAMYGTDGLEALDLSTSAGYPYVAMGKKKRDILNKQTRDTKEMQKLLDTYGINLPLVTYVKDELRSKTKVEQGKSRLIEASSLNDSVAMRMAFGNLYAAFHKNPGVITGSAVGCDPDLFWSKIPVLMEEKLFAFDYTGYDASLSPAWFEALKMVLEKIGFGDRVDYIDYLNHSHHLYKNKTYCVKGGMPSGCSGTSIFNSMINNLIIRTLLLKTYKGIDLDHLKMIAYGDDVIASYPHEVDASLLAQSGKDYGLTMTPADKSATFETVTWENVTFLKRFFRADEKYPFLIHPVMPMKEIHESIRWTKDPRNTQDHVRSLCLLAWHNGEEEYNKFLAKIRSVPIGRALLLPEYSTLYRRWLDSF
Active calls of the source: *; nt = not tested or not shown. Shown are actives, neighbours in structure and some others; about 1.5% of the full set was active somewhere.

SMILES	Mtb MenB inh	Mtb MbtI inh	AID504770	PV pol inh
COc1cc(-c2ccc(/C=C3\SC(=N)N(c4nccs4)C3=O)o2)c(OC)cc1Cl	-29	56*	-0.05	113
Fc1ccc(NC(=S)N2CCCCC2)cc1	-7	-2	-0.1	100
CCC(CC)C(=O)OCc1ccc(C#N)cc1	nt	-1	1.9	100
CC(=O)c1ccc(NC(=O)CSc2ccc3nc(-c4ccccc4)cn3n2)cc1	nt	nt	nt	108
COCCN1C(=O)c2ccccc2C1=O	4	10	1.6	99
Clc1nc(Cl)nc(Nc2ccccc2)n1	-3	nt	0.65	87*
OCC#CCSc1nc2ccccc2o1	39*	3	0.95	101
CCOc1nc(-c2ccccc2)nc(Cl)c1N	nt	nt	0	nt
CCO/C(C)=C(\C#N)C(=O)O	-1	20	1.1	100
O=C1COc2ccc(-c3csc(=Nc4ccc(F)cc4)n3/N=C/c3ccc(O)c(O)c3)cc2N1	-60	6	-0.15	83*
CN(c1ccc(O)cc1)c1nc(O)c(C2=c3ccccc3=NC2=O)s1	-128	-12	-0.45	100
CSc1nnc(CCNC(=O)NCc2ccccc2)n1C	-12	-5	-0.4	103
CCc1ccc(C(=O)Nc2nncs2)cc1	13	9	0.55	100
Cc1ccc(N2C(=O)CC(C(=O)NC3(C)CCS(=O)(=O)C3)C2c2cccs2)cc1 (stereo not given)	0	-4	-0.65	101
CNc1nc(SCC(=O)OC)nc(N2CCOCC2)n1	56*	3	1.1	104
COCC(C)Nc1ncnc2sc3c(c12)CCC3 (stereo not given)	-5	-9	-0.65	104
O=C(O)Cn1c2c(c3ccccc31)CSc1ccc(Cl)cc1-2	-16	96*	-0.3	99
O=C(O)CO/N=C/c1ccccc1	6	-10	-0.2	98
Oc1ccc(NCc2ccc(Br)cc2)cc1	5	20	-0.7	102
O=C(CCCSc1cccc[n+]1[O-])c1ccc(F)cc1	-14	99*	0.15	103
COc1ccc(C2C(C#N)=C(N)OC3=C2C(=O)CCC3)cc1 (stereo not given)	-19	11	-0.15	102
CCCc1cc2ccccc2o1	32*	1	2.1	100
O=C1CN(C(=O)COC(=O)Cn2cnc3ccccc3c2=O)c2ccccc2N1	-23	-4	-0.9	108
CCN1C(=O)C2C=CC=CC2NC1=S (stereo not given)	4	3	-0.7	101
Cc1ccc(C(=O)Nc2cccc(O)c2)cc1	-1	8	-2.4*	100
SMILES	Mtb MenB inh	Mtb MbtI inh	AID504770	PV pol inh
CN1CCC(N(Cc2ccco2)C(=O)c2cc3sccc3n2Cc2ccccc2)CC1	-22	8	-0.7	102
CCCc1n[nH]c(=S)n1N	-40	69*	1.6	101
COC1=CC(=O)C(C)=CC1=O	nt	nt	-3.1*	nt
C=CCn1c(=O)c2ccccc2n2c(SC(C)c3nnc(-c4cccs4)o3)nnc12 (stereo not given)	-3	4	-0.05	104
CCN(CC(=O)Nc1cc(C)on1)CC(=O)NC1CCS(=O)(=O)C1 (stereo not given)	-11	17	2.1	nt
CC1COc2c(N3CCN(C)CC3)c(F)cc3c(=O)c(C(=O)OCc4ccccn4)cn1c23 (stereo not given)	-18	63	-4.6*	100
C=CCc1cccc(C=Nc2ccc(Br)cc2)c1O	nt	nt	-1.4	nt
Cc1cccc(C)c1OCc1nc2c3cnn(-c4ccccc4F)c3ncn2n1	nt	nt	nt	75*
COc1ccc(Cl)cc1CN1CCCCC1	-14	nt	-1.4	110
CC(C)(C)S(=O)(=O)/C(C#N)=C/c1cc(C(F)(F)F)cc(C(F)(F)F)c1	4	-9	-1.2	98
CS(=O)(=O)c1nc2ccccc2s1	7	nt	0.35	89*
CCOC(=O)c1nn(-c2ccc(OC)cc2)c(=O)c2c(N)scc12	-4	54*	0.15	97
O=C(CNc1ccccc1Cl)N/N=C1\CCCc2ccccc21	39*	7	-0.2	102
CS(=O)(=O)Nc1ccc(Br)cc1	-1	nt	-0.95	105
CCSc1ccc(SC#N)s1	-76	54	-5.2*	95
CC(=O)Nc1c(C(=O)c2ccc(F)cc2)oc2ccccc12	64*	1	2.5	100
CNC(=O)Nc1ccccc1NC1=C(C(=O)OC)CSC1	15	69	-2.2*	80
CCCn1c(C)cc(C(=O)COC(=O)C2COc3ccccc3O2)c1C (stereo not given)	-31	-17	-0.05	106
O=c1c2ccccc2nnn1CSC(=S)N1CCCC1	-31	36	1.1	107
CCOC(=O)CN=C(c1ccccc1)c1ccccc1	-2	nt	-0.7	101
CCOC(=O)N1CCC(Nc2nc(-c3ccccc3)no2)CC1	2	0	0.1	102
CN(C)S(=O)(=O)c1cccc(-c2nnc3n2N=C(c2ccccc2)C(CC(=O)O)S3)c1 (stereo not given)	0	99*	-0.6	75*
COc1ccc(C2CC(=O)N3CN(C4CCCCC4)CSC3=C2C#N)c(OC)c1 (stereo not given)	nt	nt	nt	54*
COc1ccccc1-n1cc(C(=O)c2ccccc2O)cc(C#N)c1=O	-20	96*	-0.2	113
CCC(=O)n1nc(-c2ccco2)nc1SC	8	54*	2	99
SMILES	Mtb MenB inh	Mtb MbtI inh	AID504770	PV pol inh
CN(C)CCN(C(=O)Cc1ccccc1)c1nc2cc3c(cc2s1)OCCO3	-29	11	-2.3*	101
N#Cc1c2c(c(-c3ccco3)n3c1nc1ccccc13)CCCC2	0	-10	1	110
Cc1ccc2oc(=O)c3cc(C(=O)NC4CC4)sc3c2c1	nt	nt	-0.05	nt
N#Cc1ccc(COC(=O)C2CC3C=CC2C3)cc1 (stereo not given)	-14	-8	-0.15	100
O=C(CSc1nnc(SCC(=O)N2CCCC2)s1)N1CCCC1	13	91*	0.9	103
CCC(CC)NC(=O)c1ccc[nH]c1=S	-21	93*	0.2	102
Cc1[nH]n(-c2ccc(Cl)cc2)c(=O)c1C=O	5	71*	-0.3	100
Sc1ccc2c(c1)OCCCO2	6	94*	-0.05	98
O=C(/C=C/c1ccccc1)ON1C(=O)CCC1=O	-14	nt	0.65	35*
Clc1ncnc2sc3c(c12)CCC3	1	89*	-0.45	97
CC1Cn2cc(C(=O)N3CCN(Cc4ccc5c(c4)OCO5)CC3)c(=O)c3c(Cl)ccc(c32)O1 (stereo not given)	-1	97	-0.4	100
O=C(Nc1sc2c(c1C(=O)O)CCCC2)c1ccc(Br)cc1	-20	nt	-1.4	85*
O=C(O)c1cc(-c2ccco2)nc2ccc(Br)cc12	0	nt	2	73*
C/C(COc1ccccc1O)=N\NC(N)=O	1	-8	-0.15	104

Screens: PubChem BioAssay, ICCB-Longwood Screening Facility, Harvard Medical School
